# Records with an inconclusive call do not appear. Activity calls are given as the source filed them. Calls come from the whole dose curve. Starred links: 1 amine or outer side, 2 acyl side, 3 side chain; linkers in the order of their positions; H or OH if unused. Positions of bridges follow the written chain, without caps; N, C: chain ends. Non-standard residues stand in square brackets, D forms with d. Residues, ends and D or L forms follow the SMILES beside them. Chains are numbered I, II in the order given. Actinocin(9to1) = Cc1c2oc3c(C)ccc(C(=O)[*:1])c3nc-2c(C(=O)[*:2])c(N)c1=O; NMeV = CN[C@H](C(=O)O)C(C)C; Sar = CNCC(=O)O
# Biological target: Acetylcholinesterase (Homo sapiens) (UniProt P22303)
# Sequence (P22303 whole entry, looked up): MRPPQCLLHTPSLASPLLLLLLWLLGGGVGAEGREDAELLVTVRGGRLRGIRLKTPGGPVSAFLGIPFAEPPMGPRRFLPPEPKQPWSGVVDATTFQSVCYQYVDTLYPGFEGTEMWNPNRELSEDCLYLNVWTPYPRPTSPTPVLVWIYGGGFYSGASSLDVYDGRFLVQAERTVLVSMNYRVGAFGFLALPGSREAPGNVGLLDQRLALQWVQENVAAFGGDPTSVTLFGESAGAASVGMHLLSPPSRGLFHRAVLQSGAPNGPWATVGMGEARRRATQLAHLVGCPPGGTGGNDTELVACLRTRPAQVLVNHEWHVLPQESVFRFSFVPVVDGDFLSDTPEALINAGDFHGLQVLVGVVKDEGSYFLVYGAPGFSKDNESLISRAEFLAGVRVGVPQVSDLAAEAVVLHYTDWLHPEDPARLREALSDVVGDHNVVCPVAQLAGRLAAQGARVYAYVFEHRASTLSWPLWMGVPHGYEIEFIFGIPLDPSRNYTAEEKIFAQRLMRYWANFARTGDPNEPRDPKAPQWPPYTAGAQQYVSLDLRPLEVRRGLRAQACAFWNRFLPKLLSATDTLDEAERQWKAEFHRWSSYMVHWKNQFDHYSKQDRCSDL
# Experiment: Acetylcholinesterase (AChE) small molecule antagonists: colormetric cell-based qHTS assay (AID 1347395); note: nearly all actives have a fitted effect of over 30% in size
# Details: SH-SY5Y cells AChE activity, colorimetric (Ellman); series mostly up to 115 µM; activity, negative = inhibition: at the top concentration
# How it was run: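 Homogeneous whole-cell format. SH-SY5Y cells seeded overnight, dosed with compound (30 min, 37 C, 5% CO2), then given DTNB/acetylthiocholine cocktail for 90 min at 37 C; colorimetric signal.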
# % is set by controls: 0 for no effect and ±100 for the full control effect; potency is the fitted concentration of half-maximal effect.
SMILES,Potency,"activity, negative = inhibition",outcome
CC(=O)Nc1cccc(O)c1,inactive,,
C=CC(=O)OCCOCCOCCOCCOC(=O)C=C,inactive,,
O=C=NCCCCCCN=C=O,inactive,,
CCN=C1C=CC(=C(c2ccc(N(CC)CC)cc2)c2ccc(N(CC)CC)cc2)c2ccccc21,62.9 µM (active),,
CC(C)(O)CCc1ccccc1,,-0.943% (inactive),
Cc1ccc(C(C)C)cc2c(C)ccc1-2,,1.18% [at 52.9 µM] (inactive),
O=[N+]([O-])c1ccccc1C(F)(F)F,inactive,,
CCCCC/C=C\C/C=C\CCCCCCCC(=O)OC,inactive,,
CC(=O)OC/C=C(\C)CC/C=C(\C)CCC=C(C)C,inactive,,
Cc1c(C(C)C)c(=O)n(-c2ccccc2)n1C,,1.58% [at 52.9 µM] (inactive),
CN(C)CCOC(c1ccccc1)c1ccc(Br)cc1 (stereo not given),,-4.3% [at 52.9 µM] (inactive),
CCS(=O)(=O)c1ccc(OC)c(C(=O)OC)c1,,0.455% [at 52.9 µM] (inactive),
CCOC(OCC)OCC,,3.89% (inactive),
COc1cc(O)cc(O)c1,,-0.528% [at 52.9 µM] (inactive),
O=C(Cl)c1ccc(C(=O)Cl)cc1,inactive,,
Cc1c(Cl)c(=O)oc2cc(O)ccc12,35.6 µM (active),,
CC(C)(C)C(=O)CCc1ccc(Cl)cc1,,4.48% (inactive),
CC1=C(O)C(=O)OC1C (stereo not given),,-1.11% (inactive),
CC(CC(C#N)(c1ccccc1)C(C)C)N(C)C (stereo not given),,-2.63% [at 52.9 µM] (inactive),
O=C(O)c1cccc(C[C@@H]2COc3ccc(OCc4nc5cc(F)ccc5s4)cc3[C@@H]2O)c1,,-0.838% (inactive),

SMILES,Potency,"activity, negative = inhibition",outcome
CCCc1cc(C(N)=S)ccn1,,4.49% [at 52.9 µM] (inactive),
O=C1CCCc2ccccc21,,0.724% (inactive),
Nc1cccc(N)n1,inactive,,
CC(C)CC(=O)CC(C)CC(C)C (stereo not given),inactive,,
CCCCCNCCCCC,inactive,,
C#CCN[C@@H]1CCc2ccccc21,,,inactive
C(=C(c1ccccc1)c1ccccc1)c1ccccc1,,5.97% (inactive),
CC(C)CCO,,-0.841% (inactive),
CCCCCN(CCCOC)C(=O)C(CCC(=O)O)NC(=O)c1ccc(Cl)c(Cl)c1 (stereo not given),,-0.673% [at 52.9 µM] (inactive),
CC(CO)c1ccccc1 (stereo not given),,8.83% (inactive),
O=S(=O)(Oc1ccc(Cl)cc1)c1ccccc1,,-2.84% (inactive),
O=C(c1ccccc1)c1ccc2n1CCC2C(=O)O (stereo not given),,-0.107% [at 52.9 µM] (inactive),
CC(C)COC(=O)c1ccccc1,,4.55% (inactive),
CC(=O)CCC(C)C,inactive,,
O=C(Nc1ccccc1)OCC(CN1CCCCC1)OC(=O)Nc1ccccc1 (stereo not given),,4.4% [at 52.9 µM] (inactive),
C[C@H](CCC(=O)O)[C@H]1CC[C@H]2[C@@H]3CC[C@@H]4C[C@H](O)CC[C@]4(C)[C@H]3CC[C@]12C,inactive,,
"Cc1c2oc3c(C)ccc(C(=O)N[C@@H]4C(=O)N[C@H](C(C)C)C(=O)N5CCC[C@H]5C(=O)N(C)CC(=O)N(C)[C@@H](C(C)C)C(=O)O[C@@H]4C)c3nc-2c(C(=O)N[C@@H]2C(=O)N[C@H](C(C)C)C(=O)N3CCC[C@H]3C(=O)N(C)CC(=O)N(C)[C@@H](C(C)C)C(=O)O[C@@H]2C)c(N)c1=O (I: T[dV]P[Sar][NMeV] / II: T[dV]P[Sar][NMeV]; ester I:1-I:C, II:1-II:C; linker I:N-II:N via Actinocin(9to1))",inactive,,
CCCCC(CC)COC(=O)/C=C/c1ccc(OC)cc1 (stereo not given),inactive,,
O=C1[C@H](CC[C@H](O)c2ccc(F)cc2)[C@@H](c2ccc(O)cc2)N1c1ccc(F)cc1,,-11% [at 52.9 µM] (inactive),
CC(=O)CC/C=C(\C)CCC=C(C)C,inactive,,

# Biological target: Acetylcholinesterase (Homo sapiens) (UniProt P22303)
# Experiment: Acetylcholinesterase (AChE) small molecule antagonists: enzyme-based qHTS assay (AID 1347397); note: nearly all actives have a fitted effect of over 55% in size
# Details: Potency: AChE enzyme activity inhibition; outcome: AChE enzyme activity inhibition; series mostly up to 115 µM; activity change, negative = inhibition: at the top concentration
# How it was run: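 Colorimetric DTNB read-out of thiocholine released from acetylthiocholine by recombinant human AChE (50 mU/mL as dispensed). Compounds were preincubated 30 min at RT before substrate/DTNB addition, with a 10 min RT reaction.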
SMILES,Potency,"activity change, negative = inhibition",outcome
CC(=O)Nc1cccc(O)c1,inactive,,
C=CC(=O)OCCOCCOCCOCCOC(=O)C=C,inactive,,
O=C=NCCCCCCN=C=O,inactive,,
CCN=C1C=CC(=C(c2ccc(N(CC)CC)cc2)c2ccc(N(CC)CC)cc2)c2ccccc21,19.9 µM (active),,
CC(C)(O)CCc1ccccc1,,-0.0023% (inactive),
Cc1ccc(C(C)C)cc2c(C)ccc1-2,,0.135% [at 53 µM] (inactive),
O=[N+]([O-])c1ccccc1C(F)(F)F,inactive,,
CCCCC/C=C\C/C=C\CCCCCCCC(=O)OC,inactive,,
CC(=O)OC/C=C(\C)CC/C=C(\C)CCC=C(C)C,inactive,,
Cc1c(C(C)C)c(=O)n(-c2ccccc2)n1C,,0.415% [at 53 µM] (inactive),
CN(C)CCOC(c1ccccc1)c1ccc(Br)cc1 (stereo not given),,-0.947% [at 53 µM] (inactive),
CCS(=O)(=O)c1ccc(OC)c(C(=O)OC)c1,,-0.27% [at 53 µM] (inactive),
CCOC(OCC)OCC,,0.94% (inactive),
COc1cc(O)cc(O)c1,,-0.554% [at 53 µM] (inactive),
O=C(Cl)c1ccc(C(=O)Cl)cc1,inactive,,
Cc1c(Cl)c(=O)oc2cc(O)ccc12,,-15.1% (inactive),
CC(C)(C)C(=O)CCc1ccc(Cl)cc1,,1.66% (inactive),
CC1=C(O)C(=O)OC1C (stereo not given),,-3.3% (inactive),
CC(CC(C#N)(c1ccccc1)C(C)C)N(C)C (stereo not given),,0.693% [at 53 µM] (inactive),
O=C(O)c1cccc(C[C@@H]2COc3ccc(OCc4nc5cc(F)ccc5s4)cc3[C@@H]2O)c1,,0.247% (inactive),

SMILES,Potency,"activity change, negative = inhibition",outcome
CCCc1cc(C(N)=S)ccn1,,0.008% [at 53 µM] (inactive),
O=C1CCCc2ccccc21,,-0.545% (inactive),
Nc1cccc(N)n1,inactive,,
CC(C)CC(=O)CC(C)CC(C)C (stereo not given),inactive,,
CCCCCNCCCCC,inactive,,
C#CCN[C@@H]1CCc2ccccc21,,,inactive
C(=C(c1ccccc1)c1ccccc1)c1ccccc1,,1.07% (inactive),
CC(C)CCO,,-1.16% (inactive),
CCCCCN(CCCOC)C(=O)C(CCC(=O)O)NC(=O)c1ccc(Cl)c(Cl)c1 (stereo not given),,-0.164% [at 53 µM] (inactive),
CC(CO)c1ccccc1 (stereo not given),,-0.645% (inactive),
O=S(=O)(Oc1ccc(Cl)cc1)c1ccccc1,,0.614% (inactive),
O=C(c1ccccc1)c1ccc2n1CCC2C(=O)O (stereo not given),,0.129% [at 53 µM] (inactive),
CC(C)COC(=O)c1ccccc1,,-2.19% (inactive),
CC(=O)CCC(C)C,inactive,,
O=C(Nc1ccccc1)OCC(CN1CCCCC1)OC(=O)Nc1ccccc1 (stereo not given),,0.0171% [at 53 µM] (inactive),
C[C@H](CCC(=O)O)[C@H]1CC[C@H]2[C@@H]3CC[C@@H]4C[C@H](O)CC[C@]4(C)[C@H]3CC[C@]12C,inactive,,
"Cc1c2oc3c(C)ccc(C(=O)N[C@@H]4C(=O)N[C@H](C(C)C)C(=O)N5CCC[C@H]5C(=O)N(C)CC(=O)N(C)[C@@H](C(C)C)C(=O)O[C@@H]4C)c3nc-2c(C(=O)N[C@@H]2C(=O)N[C@H](C(C)C)C(=O)N3CCC[C@H]3C(=O)N(C)CC(=O)N(C)[C@@H](C(C)C)C(=O)O[C@@H]2C)c(N)c1=O (I: T[dV]P[Sar][NMeV] / II: T[dV]P[Sar][NMeV]; ester I:1-I:C, II:1-II:C; linker I:N-II:N via Actinocin(9to1))",inactive,,
CCCCC(CC)COC(=O)/C=C/c1ccc(OC)cc1 (stereo not given),inactive,,
O=C1[C@H](CC[C@H](O)c2ccc(F)cc2)[C@@H](c2ccc(O)cc2)N1c1ccc(F)cc1,,-4.13% [at 53 µM] (inactive),
CC(=O)CC/C=C(\C)CCC=C(C)C,inactive,,
